Screening data (PubChem)
tim10-1 inh – growth inhibitors of tim10-1 mutant yeast, primary screen, luminescence, uHTS. S. cerevisiae tim10-1 ts strain growth, BacTiter-Glo, 24 h. inhibition, % at 20 µM. actives 2.2% (n = 330,000). AID 463190, 2010;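 active = inhibition of at least 40%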;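 also: mutant grown at 25 °C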
TIM10 inh – growth inhibitors of isogenic TIM10 control yeast, primary screen, counter-screen for tim10-1 yeast inhibitor project, luminescence, uHTS. S. cerevisiae TIM10 strain growth, BacTiter-Glo luminescence, 24 h. actives 1.4% (n = 330,000). inhibition, % at 10 µM;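 active = inhibition of 40% or more at the single tested concentration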;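 also: wild-type TIM10 isogenic control strain grown at permissive 25 °C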
PfHsp90 set2 – growth inhibition of PfHsp90-expressing yeast, primary screen, antimalarial PfHsp90 inhibitor project, S. cerevisiae, BacTiter-Glo luminescence, single point, set 2; BacTiter-Glo ATP, 48 h; yeast lacking PDR1 and PDR3 efflux regulators; inhibition, % at 9.4 µM; actives 0.32% (n = 310,000); AID 504621, 2011;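 active = every replicate shows inhibition above about 80%, whatever the replicate mean, limit read from the data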
tim23-1 inh – growth inhibitors of tim23-1 mutant yeast, primary screen, luminescence, uHTS; S. cerevisiae tim23-1 growth, BacTiter-Glo luminescence, 24 h; inhibition, % at 20 µM; actives 1.3% (n = 330,000);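 active = growth inhibition of the mutant yeast at or above 50%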;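 also: temperature-sensitive mutant grown at 25 °C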
SKKanGAS inh – S. pyogenes SKKanGAS growth inhibitors in kanamycin, primary screen, streptokinase expression inhibitor project, SKKanGAS strain, BacTiter-Glo luminescence. inhibition, % at 7.5 µM. 6 h. actives 1.3% (n = 300,000);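 active = mean replicate score, as percent of positive control median, at least 50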;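 also: strain carries kanamycin resistance gene driven by streptokinase promoter and grows in 40 µg/ml kanamycin; loss of luminescence reflects streptokinase promoter inhibition or plain growth inhibition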
tim10-1 conf – growth inhibitors of tim10-1 mutant yeast, confirmation, single concentration, luminescence, S. cerevisiae; shares compounds with tim10-1 inh; inhibition, % at 20 µM; AID 463213, 2010; actives 56% (n = 7,400); S. cerevisiae tim10-1 ts strain growth, BacTiter-Glo, 24 h;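 active = inhibition of yeast growth at or above a set limit in either of two repeat tests at 20 µM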;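 also: tim10-1 mutant grown at permissive 25 °C to find synthetic lethal compounds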
tim10 confirm – growth inhibitors of wild-type TIM10 yeast, confirmation, counter-screen for tim10-1 synthetic lethality project, single concentration, luminescence, S. cerevisiae | shares compounds with TIM10 inh | S. cerevisiae tim10 strain growth, BacTiter-Glo luminescence, 24 h | inhibition, % at 10 µM | actives 63% (n = 4,600) | AID 463215, 2010;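 active = inhibition of yeast growth at or above a set limit in either of two replicates at 10 µM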; also: this counterscreen used the strain with wild-type TIM10
Of the large screens only hits and unclear results are named; the others gave an inactive call (follow-up assays come after a bar, where shown). The list is not random: actives were taken first. Their share in the collection is about 4.4%.

COc1ccccc1N=c1oc2cc(O)ccc2cc1C(N)=O	tim10-1 inh 47, TIM10 inh 40, PfHsp90 set2 97, SKKanGAS inh 70 | tim10-1 conf 48 | tim10 confirm 33
Cc1ccc(NC(=S)NNC(=O)C2CC2c2ccc(C)cc2)cc1 (stereo not drawn)	tim10-1 inh 41, TIM10 inh 40 | tim10-1 conf inactive | tim10 confirm inactive
COc1ccc(C=NNc2nc3ccccc3s2)cc1	none (no result: tim10-1 inh, TIM10 inh, tim23-1 inh, SKKanGAS inh)
Cc1ccc(C2CC(c3cccs3)=NN2C(=O)c2ccco2)o1 (stereo not drawn)	none
CCSc1nnc(-c2ccc(S(=O)(=O)NCc3cccs3)cc2)o1	tim10-1 inh 45, TIM10 inh 45 (no result: PfHsp90 set2, SKKanGAS inh) | tim10-1 conf 50 | tim10 confirm 30
Cc1cc(C)cc(OCCn2nnc3ccccc32)c1	none
Cc1cc2cc(C)c(NCCNC(=O)c3ccccc3Cl)nc2cc1C	tim10-1 inh 41.6, TIM10 inh 44.4 | tim10-1 conf inactive | tim10 confirm inactive
Cc1oc(=O)c(NC(=O)c2cccc(Cl)c2)cc1C(=O)c1ccccc1	tim10-1 inh 62, TIM10 inh 51 (no result: PfHsp90 set2) | tim10-1 conf 62 | tim10 confirm 43
O=S(=O)(NCc1ccc(F)cc1)c1ccc(-n2cnnn2)cc1	none
Cc1cccc(OCCCOc2cccc3cccnc23)c1C	tim10-1 inh 46, TIM10 inh 47, SKKanGAS inh 58 | tim10-1 conf inactive | tim10 confirm 39
Nc1ncc2[nH]c(N)nc2n1	none (no result: tim10-1 inh, TIM10 inh, tim23-1 inh, SKKanGAS inh)
Cc1noc(/C=C/c2cccnc2)c1[N+](=O)[O-]	tim10-1 inh 55, TIM10 inh 57 | tim10-1 conf 57 | tim10 confirm 75
CCOC(=O)c1ccc(N2C(=O)CC(N3CCCC(C)C3)C2=O)cc1 (stereo not drawn)	tim10-1 inh 66, TIM10 inh 46 (no result: PfHsp90 set2) | tim10-1 conf 66 | tim10 confirm 47
O=C(Nc1ccccc1F)c1ccc([N+](=O)[O-])s1	tim10-1 inh 45, TIM10 inh 56 | tim10-1 conf 59 | tim10 confirm 64
COc1cccc(NC(=O)N2CCCC2C(=O)Nc2cc(C)ccc2OC)c1 (stereo not drawn)	none
C[C@@H]1CC=C[C@H]2[C@H]1C(=O)N(Cc1ccccc1)[C@H]2c1ccc2ccccc2c1	tim10-1 inh 46, TIM10 inh 48 | tim10-1 conf 47 | tim10 confirm 47
COc1ccccc1NC(=S)NCCc1ccccc1	none
N/C(=N\OC(=O)c1ccco1)c1ccc(Cl)cc1	tim10-1 inh 47, TIM10 inh 54 | tim10-1 conf 47 | tim10 confirm inactive
COc1ccc(N=Nc2n(C)c3ccccc3[n+]2C)cc1	none (no result: tim10-1 inh, TIM10 inh, PfHsp90 set2, tim23-1 inh)
O=C(CCC1CCCCC1)Nc1nncs1	none
O=S(=O)(NCCN1CCOCC1)c1cc(Cl)ccc1Cl	none
CS(=O)(=O)c1ccc(Sc2nc3ccccc3s2)c([N+](=O)[O-])c1	tim10-1 inh 45.9, TIM10 inh 41.7 | tim10-1 conf 38.0 | tim10 confirm inactive
N#Cc1nc(-c2cccs2)oc1NCCc1ccccc1	tim10-1 inh 57.0, TIM10 inh 64.8 (no result: PfHsp90 set2) | tim10-1 conf 38.1 | tim10 confirm 67.8
CC(C)NC(=O)c1cnc(Sc2ncc(C(F)(F)F)cc2Cl)n1C	none
COc1cccc(-c2sc3ccc(OC)cc3c2C#CC2(O)CCCCC2)c1	none (no result: SKKanGAS inh)
CN1CC(c2ccccc2Cl)C2(COc3ccccc3C2=O)C12C(=O)Nc1ccccc12 (stereo not drawn)	none
CCCCN(C(=O)c1cc(S(=O)(=O)N2CCCCC2)ccc1Cl)c1c(N)n(CC(C)C)c(=O)[nH]c1=O	none (no result: tim10-1 inh, TIM10 inh, tim23-1 inh, SKKanGAS inh)
